# Assay results reported in PubChem BioAssay (Tox21).
# Results filed as inconclusive are left out. A call without a number means that no potency is given here. Some compounds were tested as several samples or in several runs, with calls that do not always agree. Active and inactive are the calls of the source. The call rests on the fitted dose curve.
# Experiment: p53 small molecule agonists, cell-based qHTS assay: qHTS cell viability counter screen (AID 1963581); further: nearly all actives have a fitted effect of over 45% in size
# Settings: p53RE-bla HCT-116 viability, ATP luminescence, 16 h; series mostly up to 66 µM
# Description: National Center for Advancing Translational Sciences [NCATS]
# Division of Preclinical Innovation [DPI]
# U.S. Environmental Protection Agency [EPA]
# National Institutes of Environmental Health Sciences [NIEHS]
# National Toxicology Program [NTP]
# U.S. Food and Drug Administration [FDA]
# p53, a tumor suppressor protein, is activated following cellular insult, including DNA damage and other cellular stresses. The activation of p53 regulates cell fate by inducing DNA repair, cell cycle arrest, apoptosis, or cellular senescence. The activation of p53, therefore, is a good indicator of DNA damage and other cellular stresses. The CellSensor p53RE-bla HCT-116 cell line (Invitrogen) contains a stably integrated beta-lactamase reporter gene under control of the p53 response elements. The activation of the reporter gene under culture conditions can be detected by fluorescence intensity. This cell line was used to screen the Tox21 compound library in a 1536-well plate format and to identify agonists that activate the p53 signaling pathway. The cytotoxicity of the Tox21 compound library against the p53 RE-bla HCT-116 cell line was tested in parallel by measuring the intra cellular ATP content in the same wells.
# Tox21 Assay Protocol Summary:
# The p53RE-bla cells were dispensed at 4,000 cells/5 ul/well in 1536-well black wall/clear bottom plates using a Multidrop dispenser. After the assay plates were incubated at a 37 C/5% CO2 incubator for 5 hours, 23 nL of compounds dissolved in DMSO, positive controls or DMSO only was transferred to the assay plate by a pin tool. The plates were incubated at 37 C for 16 hours. After 1 uL of LiveBLAzerTM B/G FRET substrate was added using a Flying Reagent Dispenser, the plates were incubated at room temperature for 2 hours, and fluorescence intensity was measured by an Envision plate reader. For cell viability readout that measures cytotoxicity, 4 ul/well of CellTiter-Glo reagent was added into the assay plates using a Flying Reagent Dispenser. After 30 min incubation at room temperature, the luminescence intensity in the plates was measured using a ViewLux plate reader.
# Potency means the concentration at half of the fitted maximal effect.
Compound,Potency,"activity change, negative = cytotoxicity"
CN(C)C(=O)Nc1cccc(C(F)(F)F)c1,inactive,–
CO[C@@H]1[C@H](OC(=O)NC(=O)CCl)CC[C@]2(CO2)[C@H]1[C@@]1(C)O[C@@H]1CC=C(C)C,–,4.01% [at 13.5 µM] (inactive)
CCOC(=O)C(c1c(O)c2ccccc2oc1=O)c1c(O)c2ccccc2oc1=O,inactive,–
O=c1oc2ccccc2c(O)c1C(CC(O)c1ccc(-c2ccc(Br)cc2)cc1)c1ccccc1 (stereo not given),19.3 µM (active),–
CCCCCCCCCCCCBr,inactive,–
CCC/C=N/O,inactive,–
CC(C)(O)C(=O)Nc1ccc([N+](=O)[O-])c(C(F)(F)F)c1,inactive,–
CCCCSP(=O)(SCCCC)SCCCC,inactive,–
CC(C)c1ccc(OP(=O)(Oc2ccc(C(C)C)cc2)Oc2ccc(C(C)C)cc2)cc1,inactive,–
CNC(=O)Oc1c(C(C)(C)C)cc(C)cc1C(C)(C)C,inactive,–
CN(CCCC(=O)c1cccnc1)N=O,inactive,–
COP(=S)(OC)SCN1C(=O)c2ccccc2C1=O,inactive,–
CN1CCC(N(Cc2ccccc2)c2ccccc2)CC1,inactive,–
O=S(=O)(O)O,inactive,–
CC(C)(c1ccc(OCC2CO2)cc1)c1ccc(OCC2CO2)cc1 (stereo not given),inactive,–
NC(=O)OCCCc1ccccc1,inactive,–
CCC(C)(C#N)N=NC(C)(C#N)CC (stereo not given),inactive,–
C=CC(N)=O,inactive,–
C[Si](Cn1cncn1)(c1ccc(F)cc1)c1ccc(F)cc1,inactive,–
CCCCOC(=O)COC(=O)c1ccccc1C(=O)OCCCC,inactive,–

Compound,Potency,"activity change, negative = cytotoxicity"
C#CCO,inactive,–
CC(C)=CCN1CC[C@@]2(C)c3cc(O)ccc3C[C@@H]1[C@@H]2C,inactive,–
CC(Cl)Cl,inactive,–
CN1C[C@H](C(=O)N[C@]2(C)O[C@@]3(O)[C@@H]4CCCN4C(=O)[C@H](Cc4ccccc4)N3C2=O)C=C2c3cccc4[nH]cc(c34)C[C@H]21,1.45 µM (active) and inactive,–
Cc1cc(Cl)ccc1N=CN(C)C,inactive,–
Nc1cccc(Cl)c1,inactive,–
CC1(C)C(=O)NC(=O)NC1=O,inactive,–
Nc1ccc(Oc2ccc(N)cc2)cc1,inactive,–
CN=C=O,inactive,–
CCCCC(CC)COC(=O)c1c(Br)c(Br)c(Br)c(Br)c1C(=O)OCC(CC)CCCC (stereo not given),inactive,–
COC(=O)c1ccccc1CS(=O)(=O)NC(=O)Nc1nc(OC)cc(OC)n1,inactive,–
Cc1ccc(O)c(C)c1,inactive,–
CCCCCCC1CCOC1=O (stereo not given),inactive,–
O=[N+]([O-])c1ccc(Cl)c([N+](=O)[O-])c1,26.1 µM (active),–
Cc1ccccc1N,inactive,–
CCC(Cl)[N+](=O)[O-] (stereo not given),inactive,–
c1ccc(Nc2ccc3ccccc3c2)cc1,inactive,–
CCN(CC)C(=O)SCc1ccc(Cl)cc1,inactive,–
N#CCC#N,inactive,–
C1CN2CCN1CC2,inactive,–
